In PubChem BioAssay (NCI):
Compounds without any hit were thinned out: in the full panel of roughly 79,000, 15% have a hit. Rule as the data show it: active = growth inhibition above about 70%; inactive = the rest.

Key:
[1] = NCI Yeast Anticancer Drug Screen. Data for the rad50 strain (AID 155);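 also: 0% = growth of vehicle-only cultures of the same strain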; settings: S. cerevisiae rad50 strain growth inhibition; at 50.0 µM; stronger effect = higher value
Procedure, shortened: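 Yeast carrying a defined DNA repair defect were exposed to test compounds, and growth was compared with vehicle-treated controls to give percent inhibition.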

[2] = NCI Yeast Anticancer Drug Screen. Data for the sgs1 mgt1 strain (AID 161);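 also: 0% = growth of cultures given vehicle only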; settings: S. cerevisiae sgs1 mgt1 strain, at 50.0 µM, stronger effect = higher value
Procedure, shortened: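 Genetically altered yeast, compound exposure, growth inhibition relative to vehicle.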

[3] = NCI Yeast Anticancer Drug Screen. Data for the cln2 rad14 strain (AID 165);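 also: 0% = growth equal to vehicle treated cultures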; settings: S. cerevisiae cln2 rad14 strain, at 50.0 µM, stronger effect = higher value
Procedure, shortened: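 Each compound was tested on cln2 rad14 yeast. Inhibition of growth was calculated against vehicle-exposed controls.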

[4] = NCI Yeast Anticancer Drug Screen. Data for the bub3 strain (AID 167); settings: S. cerevisiae bub3 mutant strain, at 50.0 µM, stronger effect = higher value
Procedure, shortened: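 Compounds were applied to a genetically altered yeast strain carrying a cell-cycle control defect. Growth inhibition was scored against vehicle-treated controls.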

[5] = NCI Yeast Anticancer Drug Screen. Data for the mlh1 rad18 strain (AID 175); settings: S. cerevisiae mlh1 rad18 strain growth inhibition; at 50.0 µM; stronger effect = higher value
Procedure, shortened: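 Vehicle-treated cultures served as the reference for growth inhibition in a yeast strain carrying DNA damage repair alterations exposed to each compound.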

[6] = NCI Yeast Anticancer Drug Screen. Data for the mec2-1 strain (AID 157); settings: S. cerevisiae mec2-1 strain, at 50.0 µM, stronger effect = higher value
Procedure, shortened: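 Vehicle-treated cultures served as reference for growth inhibition of compound-exposed mec2-1 yeast.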

Measured: growth inhibition

CCCCC(CC)CCC(O)C(O)C(C)C (stereo not given) (tested in a mixture with another compound)
inactive: [1] -3.85% | [2] -7.8% | [3] -14.3% | [4] -8.95% | [5] -14.8%

CCOC(=O)/C(C#N)=C/c1ccc(O)c(OC)c1
inactive: [1] 30.4% | [2] 4.95% | [3] 14.5% | [4] 12.6% | [5] 23.3%

CCCCOC(=O)C(C)OC(=O)OC (stereo not given)
inactive: [1] -21.1% | [2] -2.25% | [3] -28.8% | [4] -15.7% | [5] 8%

COc1c2occc2c(Br)c2ccc(=O)oc12
inactive: [1] 13% | [2] 19.4% | [3] 7.45% | [4] 51.8% | [5] 8.6%

COc1nc2cc(C)c(C)cc2n1C1OC(CO)C(O)C1O (stereo not given)
inactive: [1] -12.6% | [2] 6.95% | [3] -8.3% | [4] -0.9% | [5] -7%

CCC(CC(C)C)C(=O)OCCBr (stereo not given)
inactive: [1] 17.9% | [2] 20.6% | [3] -12.8% | [4] 45.5% | [5] 14.4%

CCCCN(C=O)CCCC
inactive: [1] 20.7% | [2] 17.4% | [3] 9.45% | [4] 4.75% | [5] 3.7%

CC(=O)O[C@H]1CC[C@@]2(C)[C@@H](CC[C@@H]3[C@@H]2CC(=O)[C@@]2(C)[C@H]3C[C@@H]3CC(C)=CC(=O)[C@@H]32)C1
inactive: [1] 48.2% | [2] 28.6% | [3] -20.6% | [4] -34.9% | [5] 28%

Nc1ccccc1/C=C(\C(=O)O)c1ccccc1
inactive: [1] -19.9% | [2] 14.8% | [3] 12.4% | [4] -0.6% | [5] 11.4%

O=C1CN(c2cccc(Cl)c2)C(=O)CN1/N=C/c1ccc(O)c(O)c1
inactive: [1] -29.1% | [2] 3.45% | [3] -6.95% | [4] 46% | [5] -8.9%

O=C(O)CC(CC(=O)O)c1ccc2c(c1)OCO2
inactive: [1] -32.6% | [2] -3.7% | [3] -1.2% | [4] -35.8% | [5] -13.1%

CCOC(=O)/C(=C/c1cc(OC)ccc1OC)P(=O)(OCC)OCC
inactive: [6] -12.9% | [2] -17.6% | [3] -25.1% | [4] 4.65% | [5] -0.9%

O=C1C(=Cc2ccc(Cl)c(Cl)c2)C([O-])=C([P+](c2ccccc2)(c2ccccc2)c2ccccc2)C([O-])=C1[P+](c1ccccc1)(c1ccccc1)c1ccccc1
inactive: [6] -44.6% | [2] -7.05% | [3] 5.15% | [4] -21.9% | [5] -19.6%

Nc1nc(Cl)cc(NCCCNc2cc(Cl)nc(N)n2)n1
inactive: [6] 6.55% | [2] 13.3% | [3] 1.15% | [4] 3.65% | [5] 4.35%

CC(=O)OCC1OC(n2c3c(c(-c4ccc(Cl)cc4)c(C#N)c2=S)C(=O)CC(C)(C)C3)C(OC(C)=O)C(OC(C)=O)C1OC(C)=O (stereo not given)
inactive: [6] -10.9% | [2] 12.6% | [3] -5.25% | [4] 23.4% | [5] -37.5%

COC(=O)c1ccc(CSc2ccc(N)cc2)cc1
inactive: [6] 36.2% | [2] 60.6% | [3] 40.1% | [4] 46.1% | [5] 68.5%

CCCCOC(=O)C1CC2CC1C1OC21 (stereo not given)
inactive: [6] -63.3% | [2] -23.7% | [3] -0.3% | [4] -51.9% | [5] -33.5%

Brc1ccc2oc3ccccc3c2c1
inactive: [6] -2.45% | [2] 18.4% | [3] -5.5% | [4] 6.75% | [5] 24.8%

Cc1ccc(S(=O)(=O)N/N=C2\C3CC4CC(C3)C2C4)cc1 (stereo not given)
inactive: [6] -24.1% | [2] -12.9% | [3] -6.5% | [4] -6.25% | [5] -15.2%

O=C(CC(=O)N(C(=O)c1ccccc1)c1ccc(Cl)cc1)N/N=C\c1ccccc1O
inactive: [6] -5.4% | [2] 5.45% | [3] -1.85% | [4] 19.9% | [5] -15.4%

O=S1(=O)C(Cl)=C(O)c2ccccc21
inactive: [6] 6.5% | [2] -2.05% | [3] -22.6% | [4] -7.7% | [5] 11.4%

CC1=C(/C=C/C(C)=C/C=C/C(C)=C/C=C/C=C(C)/C=C/C=C(C)/C=C/C=C(C)/C=C/C=C(\C)C(=O)O)C(C)(C)CCC1
inactive: [6] 25.6% | [2] -21.8% | [3] 18.6% | [4] 7.6% | [5] -2.1%

CC(C)CC(N)C(=O)OCN1C(=O)C2C3C=CC(C2C1=O)C1C2C(=O)N(COC(=O)C(N)CC(C)C)C(=O)C2C31 (stereo not given)
inactive: [6] 15.6% | [2] 5.05% | [3] 36.5% | [4] -0.05% | [5] 9.7%
